# Screening data (PubChem)
# MITF inh = human MITF inhibition, primary screen | AID 1259374 | 0.91% of 650,000 active | AlphaScreen MITF homodimerization, bead proximity signal | inhibition, % at 2.6 µM; in the data active means inhibition above about 50%
# GPR151 ag = activates the human receptor GPR151. Q8TDV0. PathHunter beta-arrestin GPR151 cells, luminescence. activation, % at 11.2 µM. 1% of 650,000 active. AID 1508602; in the data active means activation above about 4.9%
# Target sequence (Q8TDV0 whole entry, looked up): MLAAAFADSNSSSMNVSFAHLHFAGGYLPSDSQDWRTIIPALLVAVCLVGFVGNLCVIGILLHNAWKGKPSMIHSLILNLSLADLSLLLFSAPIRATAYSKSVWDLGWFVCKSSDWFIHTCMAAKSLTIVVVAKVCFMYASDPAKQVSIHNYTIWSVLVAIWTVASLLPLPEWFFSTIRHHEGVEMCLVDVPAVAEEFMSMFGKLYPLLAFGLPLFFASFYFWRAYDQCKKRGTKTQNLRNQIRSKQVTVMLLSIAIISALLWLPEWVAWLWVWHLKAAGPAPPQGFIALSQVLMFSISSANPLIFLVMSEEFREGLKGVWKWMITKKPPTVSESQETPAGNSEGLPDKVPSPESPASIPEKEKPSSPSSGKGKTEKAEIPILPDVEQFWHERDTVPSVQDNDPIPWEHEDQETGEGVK
# FBW7 activator = activators of human E3 ligase FBW7; Q969H0; AlphaScreen FBW7–phospho-cyclin E peptide binding, activator screen; normalized activity (activation), % at 26.1 µM; 0.13% of 650,000 active; in the data active means normalized activity above about 1.9%;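 further: purified mutant Fbw7 with reduced substrate affinity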
# TEAD-YAP block = TEAD-YAP interaction inhibition. 1.4% of 640,000 active. inhibition, % at 9.12 µM. HEK-TIYL cells, TEAD-Gal4/YAP UAS-luciferase luminescence; in the data active means inhibition above about 32%
# MITF confirm = human MITF inhibition, confirmation. shares compounds with MITF inh. AlphaScreen MITF homodimerization, biotin/His-MITF beads. inhibition, % at 2.6 µM. 16% of 4,700 active. AID 1259372;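 active means inhibition above a cutoff derived from the DMSO control wells, cut at about 28% in these data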;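 further: inhibitors lower the bead chemiluminescence by keeping MITF from dimerizing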
# AlphaScreen DR = counter-screen: compounds optically interfering with AlphaScreen | IC50, µM | AID 1259373 | shares compounds with MITF inh | 6% of 480 active | AlphaScreen optical interference counterscreen, cell-free; call rule not given here
# AlphaScreen intf2 = counter-screen: compounds optically interfering with AlphaScreen; shares compounds with MITF inh; LysRS AlphaScreen counterscreen, signal interference, triplicate; inhibition, % at 2.6 µM; 7.6% of 4,700 active; AID 1259376;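 active means inhibition above a cutoff derived from the DMSO control wells, cut at about 30% in these data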
# Numbers stand for hits; - = inactive; . = not tested or not shown; ! = not confirmed by another sample. The list is not random: actives were taken first. Their share in the collection is about 3.4%.
SMILES,MITF inh,GPR151 ag,FBW7 activator,TEAD-YAP block,MITF confirm,AlphaScreen intf2,others
COc1ccc(CCNCc2cc(OC)c(OC)cc2OC)cc1,61,-,-,-,-,-,
COc1ccc2ccccc2c1CN1CCN(C(=O)Cc2ccccc2)CC1,55,-,-,-,-,-,
Cc1ccc2nc(Cl)c(C=C3C(=O)NC(=S)NC3=O)c(=O)n2c1,-,-,-,-,.,.,
CC1(C)CN=C(NCc2ccccn2)S1,-,-,-,-,.,.,
CCC(C)N1CCN(Cc2ccc(F)cc2)CC1 (stereo not given),59,-,-,-,-,-,
COc1cc(CN2CCN(CCO)CC2)cc(OC)c1OC,-,-,-,-,.,.,
CN1CCN(c2cc(N)c([N+](=O)[O-])cc2F)CC1,-,-,-,-,.,.,
CCN1C(=O)C(=Cc2ccc(N(CC)CC)cc2)C(=O)N(CC)C1=S,-,-,-,-,.,.,
CCC(C)N1CCN(Cc2ccc(Cl)cc2)CC1 (stereo not given),74,-,-,-,-,-,
CCC(COC(=O)NC)NC(=O)Oc1cccc(C)c1 (stereo not given),-,-,-,-,.,.,
CCCCOC(=O)C1=C(N)OC2=C(C(=O)CC(C)(C)C2)C12C(=O)N(C)c1ccccc12 (stereo not given),-,-,-,-,.,.,
CC(C)CCCn1c(O)c(/C=C2\C=CC=N2)c(=O)[nH]c1=O,-,-,-,-,.,.,
CCOc1ccc(CN2CCN(Cc3cccc(Cl)c3)CC2)cc1,67,-,-,-,-,-,
CCc1ccc(CN2CCN(Cc3ccccc3Cl)CC2)cc1,68,-,-,-,-,-,
OC(c1ccccc1)(c1ccccn1)c1ccccc1Cl (stereo not given),-,-,-,-,.,.,
COc1ccc(OCC(=O)N2CCN(Cc3cccc(Br)c3)CC2)cc1,64,-,-,-,-,-,
CN1CCC2(C1)Oc1ccccc1O2,55,-,-,-,-,-,
O=C(c1ccccc1)c1cc(Br)ccc1NC(=O)c1cc2ccccc2oc1=O,-,-,-,-,.,.,
CCOC(=O)c1c(CN2CCCC2)n(Cc2ccccc2)c2cc(Br)c(O)cc12,-,-,-,-,.,.,
CCC(CC)N1CCN(Cc2ccc(OC)c(OC)c2)CC1,69,-,-,-,-,-,
COc1ccc(CCNCc2ccc(C)o2)cc1OC,-,-,-,-,.,.,
COc1ccc(CCNCc2cccnc2)cc1OC,70,-,-,-,-,-,
CCc1c(O)n(C(C)CC)c(=S)[nH]c1=O (stereo not given),-,-,-,-,.,.,
CC1(C)C(c2ccccn2)=[N+]([O-])C(c2cccnc2)N1O (stereo not given),-,-,-,-,.,.,
CCOc1ccc(CN2CCN(Cc3ccc(Cl)cc3)CC2)cc1,58,-,-,-,-,-,
SMILES,MITF inh,GPR151 ag,FBW7 activator,TEAD-YAP block,MITF confirm,AlphaScreen intf2,others
CCOc1cc(CN2CCN(CC)CC2)ccc1O,57,-,-,-,-,-,
O=[N+]([O-])c1ccc(NC2CCC(O)CC2)c2ccncc12 (stereo not given),-,-,-,-,.,.,
Cc1cccc(CN2CCN(C(C)C)CC2)c1,-,-,-,-,.,.,
O=[N+]([O-])c1c(Cl)cc(Cl)c2nonc12,-,-,-,-,.,.,
N#Cc1cccc(CN2CCC(N(Cc3cccnc3)C(=O)c3ccco3)CC2)c1,-,-,-,-,.,.,
O=C(c1cc2c(s1)-c1ccccc1S(=O)(=O)C2)N1CC1,-,-,-,-,.,.,
CCC(C)N1CCN(Cc2ccc([N+](=O)[O-])cc2)CC1 (stereo not given),-,-,-,-,.,.,
CCN1CCN(Cc2ccc(Cl)c(Cl)c2)CC1,-,-,-,-,.,.,
COc1ccc(CN2CCN(C(=O)Cc3ccccc3)CC2)cc1Br,53,-,-,-,-,-,
COc1ccc(CCNC2C3CC4CC(C3)CC2C4)cc1OC (stereo not given),-,-,-,-,.,.,
COc1cc(CN2CCN(C(C)C)CC2)cc(OC)c1OC,82,-,-,-,-,-,
O=C(COc1ccccc1)N1CCN(Cc2ccccn2)CC1,78,-,-,-,-,-,
COc1ccc(CC2NCCc3cc(OC)c(OC)cc32)cc1OC (stereo not given),84,-,-,-,101,-,AlphaScreen DR=3.4
Cn1cccc1CN1CCN(C(=O)COc2ccccc2)CC1,53,-,-,-,-,-,
Cc1cc(NCCNc2ccc([N+](=O)[O-])cc2C(F)(F)F)n2c(nc3ccccc32)c1C#N,-,-,-,-,.,.,
COc1ccc(CN2CCN(c3ccccc3F)CC2)cc1OC,52,-,-,-,-,-,
COc1ccc(CN2CCN(Cc3cccc(Cl)c3)CC2)cc1Br,68,-,-,-,39,-,AlphaScreen DR=-
N#Cc1ccc(NC(=O)COC(=O)CSc2ccccc2)cc1Cl,-,-,-,-,.,.,
O=P1(O)COc2ccccc2OC1,-,-,-,-,.,.,
Clc1ccc(CN2CCN(Cc3ccccc3Cl)CC2)cc1,78,-,-,-,-,-,
CCN1CCN(Cc2ccc(OC)c(C)c2C)CC1,53,-,-,-,-,-,
Cc1ccc(/C=C2\C(=O)C3CCN2CC3)cc1,-,-,-,-,.,.,
O=C(CF)NC(NC(=S)Nc1ccc(Cl)cn1)C(Cl)(Cl)Cl (stereo not given),-,-,-,-,.,.,
Cc1cccc(CC(=O)N2CCN(Cc3nc4ccccc4[nH]3)CC2)c1,55,-,-,-,-,-,
OCCNc1c2c(nc3ccccc13)CCCC2,-,-,-,-,.,.,
SMILES,MITF inh,GPR151 ag,FBW7 activator,TEAD-YAP block,MITF confirm,AlphaScreen intf2,others
CCOC(=O)c1ccc(NC(=O)CCc2nc(C3=CCN(C)CC3)no2)cc1,62,-,3.4,-,69,38,
OC(C#CCN1CCCCC1)(c1ccccc1)C1CCCCC1 (stereo not given) (tested in a mixture with another compound),-,-,-,-,.,.,
O=C(c1ccccc1)c1cc(Cl)ccc1N1C(=O)C2CC=CCC2C1=O (stereo not given),-,-,-,-,.,.,
CC(C)N1CCN(Cc2ccncc2)CC1,82,-,-,-,-,-,
CN1CCN(Cc2ccc(O)c3ncccc23)CC1,94,-,-,-,106,101,
O=c1[nH]c(=S)[nH]c(O)c1N=Nc1ccc2c(c1)OCCO2,-,-,-,-,.,.,
COc1cc(OC)c(OC)cc1CN1CCN(C(=O)COc2ccccc2)CC1,54,-,-,-,-,-,
COc1ccc(F)cc1C(=O)C1CCCN(Cc2ccc(O)cc2)C1 (stereo not given),-,-,-,-,.,.,
c1ccc(CNCCc2c[nH]c3ccccc23)nc1,-,-,-,-,.,.,
CCOc1ccc(CN2CCN(Cc3cccc(C)c3)CC2)cc1,54,-,-,-,-,-,
CCOc1cc(CN2CCN(C(CC)CC)CC2)ccc1OC,78,-,-,-,-,-,
O=C(O)CSc1cc(Cl)c2nonc2c1[N+](=O)[O-],87,-,-,-,85,-,AlphaScreen DR=-
